From PubChem BioAssay (NCI)
About 79,000 compounds went through this panel and 15% of them were active in at least one assay; those are over-represented in the sample as a whole. A number with no mark means an inactive call. Activity calls are given as the source filed them. Cut-off read from the data, not from the text of the source: active = growth inhibition above about 70%; inactive = the rest.

How the values were obtained:
[1] = NCI Yeast Anticancer Drug Screen. Data for the rad50 strain (AID 155);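 note: 0% = growth of vehicle-only cultures of the same strain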; settings: S. cerevisiae rad50 strain growth inhibition; at 50.0 µM; stronger effect = higher value
Outline: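 Growth of the mutant yeast was measured after compound exposure and referenced to vehicle-treated cultures.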

[2] = NCI Yeast Anticancer Drug Screen. Data for the mec2-1 strain (AID 157); settings: S. cerevisiae mec2-1 strain, at 50.0 µM, stronger effect = higher value
Outline: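 mec2-1 yeast strain, carrying an alteration in DNA damage repair or cell cycle control, was exposed to compounds; growth inhibition was measured relative to vehicle-treated controls.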

[3] = NCI Yeast Anticancer Drug Screen. Data for the sgs1 mgt1 strain (AID 161);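 note: 0% = growth of cultures given vehicle only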; settings: S. cerevisiae sgs1 mgt1 strain, at 50.0 µM, stronger effect = higher value
Outline: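 Compounds are added to genetically altered yeast, and growth is compared with cultures given vehicle alone to give percent inhibition.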

[4] = NCI Yeast Anticancer Drug Screen. Data for the cln2 rad14 strain (AID 165);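 note: 0% = growth equal to vehicle treated cultures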; settings: S. cerevisiae cln2 rad14 strain, at 50.0 µM, stronger effect = higher value
Outline: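 Yeast carrying cln2 and rad14 alterations (cell cycle control and DNA damage repair) were exposed to compounds. Growth inhibition was measured against vehicle-treated controls.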

[5] = NCI Yeast Anticancer Drug Screen. Data for the bub3 strain (AID 167); settings: S. cerevisiae bub3 mutant strain, at 50.0 µM, stronger effect = higher value
Outline: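 Whole-cell yeast assay. The mutant strain was incubated with compounds, and growth inhibition was determined by comparison with vehicle-treated cells.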

[6] = NCI Yeast Anticancer Drug Screen. Data for the mlh1 rad18 strain (AID 175); settings: S. cerevisiae mlh1 rad18 strain growth inhibition; at 50.0 µM; stronger effect = higher value
Outline: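 Growth inhibition of the yeast strain was measured after compound exposure and expressed relative to vehicle-treated controls. The strain carries defined defects in DNA damage repair.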

Row | SMILES | growth inhibition [1] | growth inhibition [2] | growth inhibition [3] | growth inhibition [4] | growth inhibition [5] | growth inhibition [6]
1 | COc1ccc(/C=N/NC(=O)c2ccccc2NC(=O)c2ccccc2Cl)cc1 | 17.4% | -25.1% | 29.1% | -13.7% | 7.25% | 24.7%
2 | COC(=O)c1c(C(=O)c2ccccc2)nn2c(-c3ccccc3)c(-c3ccccc3)c(-c3ccccc3)c(-c3ccccc3)c12 | 10.3% | -1.6% | -23.6% | 7.05% | -1.1% | 0.1%
3 | CC1=C(C)C(=O)OC1 | -3.55% | -12.3% | -0.9% | 6% | 9.85% | -24.5%
4 | CC(C)(C)C1=CC(=C2C(=O)C(=O)c3ccccc3C2=O)C=C(C(C)(C)C)C1=O | -3.2% | -22.2% | -12.7% | 6.85% | 22.4% | -21.5%
5 | CCOC(=O)CCC(C(=O)c1cccnc1)c1ccccn1 (stereo unspecified) | -4% | -3.6% | 6.7% | -52.9% | -4.6% | -7.05%
6 | Cc1c(Cl)cccc1NC(=O)Oc1ccc(F)cc1Cl | -1.4% | -3.1% | -2.3% | 7.35% | 17.6% | -4.55%
7 | O=C1/C(=C/c2ccc(O)cc2)CCC1CNc1ccc(Cl)cc1 (stereo unspecified) | 14.8% | 12.6% | -2.6% | 18.1% | 5.55% | 39.9%
8 | Cc1c(Cl)cccc1NC(=O)C(=O)C(C(=O)c1ccccc1-c1ccccc1)C1OC(=O)c2ccccc21 (stereo unspecified) | -31.9% | -44.5% | -14.3% | -41.8% | 11.9% | -23%
9 | CC(=O)Oc1ccc(C(C)(C)C)cc1C | 6.05% | -10.1% | -9.45% | -6.85% | 0.35% | -21.1%
10 | CS1(C)=NC(=O)c2cc([N+](=O)[O-])ccc2N=1 | 12.2% | 19.4% | 10.4% | -25.2% | 11.8% | 12.8%
11 | CCOc1cccc(-c2ccccc2)c1 | 18.3% | 17.6% | 16.9% | 9.35% | 1.1% | -0.35%
12 | CC(=O)c1ccc(N2C(=O)CC(NC3CCCCC3)C2=O)cc1 (stereo unspecified) | -7.4% | 7.1% | 9.45% | -2.15% | 1.65% | -17.4%
13 | C=CC(CO)N1CCCCC1 (stereo unspecified) | -9.15% | 24.6% | -1.05% | -8.9% | -19.2% | 13.9%
14 | CC(C)CC(C)OC(=O)CC(CC(=O)OC(C)CC(C)C)C(=O)OC(C)CC(C)C (stereo unspecified) | -6.8% | -17.1% | -13.1% | 26.2% | 20.9% | -4.15%
15 | CC1(C)OC2OC(CNC(=O)c3ccccc3)C(O)C2O1 (stereo unspecified) | -9.05% | -4.4% | 3.05% | -3.1% | -10.3% | -18.8%
16 | C=C1C(=O)OC2C1C(=O)C/C(C)=C/CCC1(C)OC21 (stereo unspecified) | 35.6% | 52% | 63.2% | 34% | 66% | 9.95%
17 | CC(NS(=O)(=O)c1ccccc1)C(N)=O (stereo unspecified) | 2.75% | 2.1% | 3.55% | -11.2% | 6.95% | -2.4%
18 | COc1ccc(CCCc2cc3c(cc2OC)OCO3)cc1 | 5.6% | -4.1% | 15.5% | -8.65% | 35.6% | 12.2%
19 | COc1cc(C(=O)O)cc(OC)c1OC(C)=O | 6.65% | -7% | 3.8% | 9% | -34.7% | -8.65%
20 | O=[N+]([O-])c1cc(Cl)cc2cc(Br)cnc12 | 4.2% | 15.3% | -19.9% | 3.8% | 10.5% | 4.4%
21 | N#CNC1=NC(N)C(c2nc3ccccc3[nH]2)=C(CCCC(=O)Nc2cccc([N+](=O)[O-])c2)N1 (stereo unspecified) | 17.1% | 17.1% | 5.45% | 25.9% | 35.9% | 5.65%

Row | SMILES | growth inhibition [1] | growth inhibition [2] | growth inhibition [3] | growth inhibition [4] | growth inhibition [5] | growth inhibition [6]
22 | O=C(Nc1cccc2ccccc12)O/N=C/c1ccccn1 | -9.3% | -3.4% | -11.4% | 39.3% | -7% | -1.7%
23 | CC1(O)C(=O)N(Cc2ccccc2)c2ccccc21 (stereo unspecified) | 25.6% | -5% | -5.2% | -8.5% | -10.4% | 4.05%
24 | CC1(C)OC2COC(CNS(C)(=O)=O)C2O1 (stereo unspecified) | 12.2% | -12.2% | -9.2% | 5.1% | 2.85% | 28.4%
25 | CCCCCCCCCCCCCCCC[N+](C)(C)CC#CCCl | -3.15% | 99.5% (active) | 48.6% | 98.7% (active) | 99.3% (active) | 48.8%
26 | COc1ccc(NC(C)c2ccncc2)cc1 (stereo unspecified) | -17.8% | -16% | -29% | -9.95% | -9.9% | -46%
27 | O=C(O)c1ccccc1NC(C(=O)O)c1ccccc1 (stereo unspecified) | -13.1% | -4.25% | -27.4% | 9.1% | -18.9% | -11.7%
28 | Nc1nc(SCc2ccccc2Cl)cc(C(=O)O)n1 | 31.6% | 34.7% | 47.2% | 4.15% | 44% | 53%
29 | CC(C)CCCC(C)C1CCC2C3CC=C4CC(OP(=O)(O)OC5CCC6(C)C(=CCC7C6CCC6(C)C(C(C)CCCC(C)C)CCC76)C5)CCC4(C)C3CCC12C (stereo unspecified) | -7.55% | -23.8% | -3.65% | 7.8% | -7.6% | -5.5%
30 | CC(=O)OCc1cc2c(cc1CNCc1ccccc1)OCO2 | 12.5% | -2.15% | 7.25% | -31.4% | 5% | 7.25%
31 | CN(N=O)C(=O)NCCc1ccccc1 | 13.6% | -11.9% | 11.6% | -36.6% | -5.2% | 16.2%
32 | CN(C)c1ccc(SSc2ccc(N(C)C)cc2)cc1 | -6.9% | -20.6% | 3.2% | -3.9% | 6.55% | 1.25%
33 | Cc1ccc(-c2cc(O)c3nc4ccccc4n3c2)cc1 | -36.4% | -10.1% | -31.4% | -22.9% | -18.5% | -24.1%
34 | CN(C)S(=O)(=O)C=C(c1ccccc1)c1ccccc1 | 1.25% | 4.1% | 17.4% | -5.1% | 15.3% | -0.2%
35 | COC(=O)C1CCc2ccccc2C1=O (stereo unspecified) | -12.6% | -13.7% | 1.95% | 6.4% | 2.7% | 12.2%
36 | CCNC(=S)NCCc1c[nH]c2ccccc12 | -57% | -3.55% | -7.75% | -0.4% | 2.55% | -36.6%
37 | COC(=O)C(/C(=N/N)C(=O)Nc1cccc(O)c1)c1nc2ccccc2[nH]c1=O (stereo unspecified) | -39.1% | -7.65% | -42% | -15.2% | -39.1% | -34.4%
38 | COc1ccc(NC(=O)CSc2cc(Cl)ccc2Cl)cc1 | 10.7% | 7.15% | 32.1% | 18.9% | 21.6% | 27.9%
39 | CCOc1c(OC)cc(-c2nc3n(n2)C(=O)C(CC)S3)cc1OC (stereo unspecified) | -15.6% | -17.4% | -41.3% | -4.85% | -3.65% | -4.2%
40 | Nc1ccc(N2CCN(c3ccc(N)cc3)CC2)cc1 | 12.2% | -9.95% | 16% | 10.2% | 12.3% | 15.8%
41 | OC(c1ccccc1)(c1c2ccccc2cc2ccccc12)C1CCC1 (stereo unspecified) | 16.8% | 20.1% | 0.9% | 9.75% | 13% | -5.65%
